# Pf growth 96h: P. falciparum growth inhibition at 96 hours. P. falciparum luciferase reporter growth, 96 h. Potency, µM (doses to about 28.7 µM), for the others: at the top dose activity change, negative = inhibition, hits mostly inhibitors. 320,000 tested, 6.9% active. AID 504834; also: potency is read from the fitted curve at half-maximal effect; % is scaled to controls: 0 for no effect and ±100 for the full control effect
#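 Plates of compound plus infected erythrocytes (2% hematocrit, 0.05% parasitemia final) incubate 96 hours, 37 C, 5% CO2. Detection reagent added; reduced luminescence from the parasites' luciferase reporter flags inhibition.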
# Shiga toxin inh: Shiga toxin inhibition; 290,000 tested, 9.2% active; AID 2315; inhibition, % at 38.7 µM; Vero cells, Shiga toxin protein synthesis inhibition reporter; in the data active = inhibition mostly above about 28%, no sharp cut-off; inactive = mostly below about 43%; also: 0% is about no effect
# Lassa entry inh: inhibitors of Lassa virus binding or cell entry. Lassa virus pseudotype entry inhibition, cell reporter. Potency, µM (top dose mostly 37.9 µM), inactives show at the top dose activity change, negative = inhibition, actives largely listed as inhibitors. 300,000 tested, 1.2% active; calls by dose curve; tested in HEK293 cells; also: potency is read from the fitted curve at half-maximal effect; % is scaled to controls: 0 for no effect and ±100 for the full control effect; nearly all actives have a fitted effect of over 50% in size
# Pf growth 48h: inhibits P. falciparum growth in the first generation, 48 h; P. falciparum luciferase growth in erythrocytes, 48 h; Potency, µM (top dose mostly 28.7 µM), for the others: at the highest dose activity change, negative = inhibition, usual class: inhibitors; 310,000 tested, 5.9% active; AID 504832; also: potency is read from the fitted curve at half-maximal effect; % is scaled to controls: 0 for no effect and ±100 for the full control effect
#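 Growth was read as firefly luciferase luminescence after a 48 h, 37 C, 5% CO2 exposure of compounds to reporter-bearing P. falciparum cultures (0.1% parasitemia, 2% hematocrit final) in Albumax-supplemented RPMI 1640.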
# Marburg entry inh: Marburg virus entry inhibition; Marburg virus pseudotyped entry inhibition, cell reporter; Potency, µM (doses to about 37.8 µM), for inactives: top-dose activity change, negative = inhibition, usual class: inhibitors; 300,000 tested, 1.8% active; AID 540276; calls by dose curve; tested in HEK293 cells; also: potency is read from the fitted curve at half-maximal effect; % is scaled to controls: 0 for no effect and ±100 for the full control effect
# CHX counter: counter-screen for Shiga toxin inhibitors: cycloheximide protein synthesis inhibition. cell reporter, cycloheximide protein synthesis inhibition counterscreen. max response, %. 300,000 tested, 12% active. AID 2314; in the data active = max response mostly above about 13%, no sharp cut-off; inactive = mostly below about 14%; also: read at 38.3 µM for the half of the compounds with a filed dose; 0% is about no effect
# Numbers without * were called inactive; i = inactive; u = inconclusive; x = no result given; + = active, no number; [ ] = another dose, or the depositor's remark. Hits are enriched below; roughly 19% of the tested compounds scored in any of these assays. Unless noted, calls follow the shape of the dose curve; as a rule, active = well fitted inhibition curve with a large enough effect; inconclusive = small, poorly fitted or top-dose-only effect, or another doubt; inactive = no such curve, though single readings can be large or run the other way.
SMILES,Pf growth 96h,Shiga toxin inh,Lassa entry inh,Pf growth 48h,Marburg entry inh,CHX counter
COc1ccccc1N1CCN(C(=O)c2ccc3c(c2)CCN3S(=O)(=O)c2ccccc2)CC1,u,46,-27%[46.1 µM],8.3µM*,u,40
Cc1ccc(C)c(C(=O)COC(=O)c2c(-c3ccccc3)noc2C)c1,-19%,x,-24%[46.1 µM],u,-7%,x
Cc1ccc(COc2coc(CO)cc2=O)cc1,73%,37,u,97%,23%,38*
Cc1ccc(Cn2nnc3c(=O)[nH]c(C(=O)NCc4ccco4)nc32)cc1,x,111*,2%,13%,16%,25*
CCC(=O)O[C@@H](OP(=O)(CCCCc1ccccc1)CC(=O)N1C[C@H](C2CCCCC2)C[C@H]1C(=O)O)C(C)C (some centres undefined),5.4µM*,x,x,-10%,x,x
Cc1ccccc1C(=O)O/N=C(\N)c1cccc([N+](=O)[O-])c1,u,99*,u,-35%,u,65*
CCc1ccc(S(=O)(=O)N/N=C\c2ccc3c(c2)OCO3)cc1,18%,-9,x,19%,x,7
O=C(NNc1nc2ccccc2s1)Nc1ccc(F)cc1,132%,85*,x,93%,x,62*
O=C(CNC(=O)c1ccccc1F)OC1CCOC1=O (centres undefined),x,x,-1%,x,u,x
C=CCOc1ccc(CN(C)c2ccc(S(=O)(=O)N3CCN(C)CC3)cc2[N+](=O)[O-])cc1,-28%,x,u,u,u,x
Cc1ccc(C)c(Cn2c3ccccc3c3cnn(CC(=O)NCCCN4CCOCC4)c(=O)c32)c1,u,-11,-2%[46.1 µM],13µM*,u,-5
c1ccc2[nH]c(NN=C3CCCCCC3)nc2c1,u,110*,27%,u,-21%[46.1 µM],44*
Cc1cc(C(=O)N/N=C/c2ccc(O)c(O)c2O)c(C)n1-c1ccccc1,1%,73*,u,12µM*,u,54*
Cc1[nH]c2ccc(C(=O)OC(C)C(=O)N(C)C3CCCCC3)cc2c1C (centres undefined),u,x,u,u,-28%,x
Cc1ccccc1CN1CCC(CNC(=O)C2CCCN(c3ncnc4c3nc3n4CCCCC3)C2)CC1 (centres undefined),6.6µM*,-12,-7%[46.1 µM],12µM*,u,7
COc1ccc(NC(=O)CSc2nnc(N)s2)cc1,-24%,-3,9%,18%,u,-2
Cc1ccc(C)c(N2CCN(S(=O)(=O)c3ccc4[nH]c(=O)ccc4c3)CC2)c1,3%,3,x,0%,x,3
CN(C(=O)c1ccco1)c1nc(CC(=O)Nc2ccccc2)cs1,-3%,+,25%,15%,18µM*,18
O=C(CCc1nnc(CCCCc2ccccc2)o1)NCCN1CCOC1=O,u,84*,u,8%,-1%[46.1 µM],21*
CCOC(=O)c1cccc(NC(=O)C2COc3ccc(OC)cc3C2)c1 (centres undefined),x,x,-22%[46.1 µM],x,x,x
Cc1ccsc1/C=N/NC(=O)C(N)=O,43%,73,x,22%,x,35*
COc1ccc(/C=N\N2CCN(Cc3ccccc3Cl)CC2)cc1,275%,-5,x,-2%,x,-3
CCn1c(SCC(=O)Nc2ccccc2)nc2nc3c(cc2c1=O)COC(C)(C)C3,u,1,x,u,5%,-2
CC1(C)CN2C(=S)N(c3ccccc3)C(c3ccccc3)N2C1 (centres undefined),8.3µM*,-1,14%,x,u,5
CCCC(=O)NC(=S)Nc1ccccc1F,32%,74,-11%,23%,9%,15*
CCCSc1oc(-c2cccs2)nc1S(=O)(=O)c1ccc(Cl)cc1,x,x,-1%[46.1 µM],x,2%[46.1 µM],x
Cc1ccc(C)c(OCC(=O)N/N=C/c2c(C)nn(-c3ccccc3)c2Cl)c1C,224%,-2,u,-19%,11%,-3
Oc1ccc(C2=CSC3=NCCN23)cc1O,37%,-4,x,9.3µM*,x,-4

# High-throughput results deposited in PubChem by National Center for Advancing Translational Sciences (NCATS).
